Sampled rows, rich in hits. Any-hit rate of the full collection: about 4.2%.
NLRP3 yeast inh = inhibitors of NALP3 inflammasome in yeast; Yeast reconstituted NLRP3/ASC/caspase-1, beta-gal luminescence, 24 h; inhibition, % at 10 µM; actives 0.39% (n = 330,000); AID 2825;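 active = inhibition of 50% or more; inactive = inhibition below 50%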;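 also: plate controls were induced DMSO wells for no effect and uninduced yeast grown without galactose for full effect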
tim10-1 inh = inhibits growth of tim10-1 mutant yeast; S. cerevisiae tim10-1 ts strain growth, BacTiter-Glo, 24 h; inhibition, % at 20 µM; actives 2.2% (n = 330,000); AID 463190;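 active = inhibition of at least 40%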;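 also: mutant grown at 25 °C; 0% = DMSO wells with yeast and 100% = wells holding no yeast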
NALP1 inh = blocks the NALP1 inflammasome reconstituted in yeast; S. cerevisiae NALP1/ASC/caspase-1 growth, X-gal OD620, 72 h; inhibition, % at 10 µM; actives 0.61% (n = 280,000); AID 2071; in the data active = inhibition mostly above about 24%, no sharp cut-off; inactive = mostly below about 32%
TIM10 inh = growth inhibitors of TIM10 yeast strain | S. cerevisiae TIM10 strain growth, BacTiter-Glo luminescence, 24 h | inhibition, % at 10 µM | actives 1.4% (n = 330,000) | AID 463195;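 active = inhibition of 40% or more at the single tested concentration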;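 also: wild-type TIM10 isogenic control strain grown at permissive 25 °C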
tim23-1 inh = inhibits growth of tim23-1 mutant yeast; S. cerevisiae tim23-1 growth, BacTiter-Glo luminescence, 24 h; actives 1.3% (n = 330,000); inhibition, % at 20 µM; AID 463212;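 active = growth inhibition of the mutant yeast at or above 50%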;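 also: temperature-sensitive mutant grown at 25 °C; plate controls were DMSO-treated mutant yeast for no effect and medium wells lacking yeast for full effect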
PfHsp90 yeast 2 = reduces growth (ATP signal) of yeast expressing P. falciparum Hsp90; S. cerevisiae expressing PfHsp90, BacTiter-Glo ATP, 48 h; yeast lacking PDR1 and PDR3 efflux regulators; actives 0.32% (n = 310,000); AID 504621; inhibition, % at 9.4 µM;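 active = every replicate shows inhibition above about 80%, whatever the replicate mean, limit read from the data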;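 also: 0% = DMSO neutral controls and 100% = 20 µM radicicol positive controls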
tim10-1 confirm = tim10-1 yeast growth inhibition, confirmed. actives 56% (n = 7,400). S. cerevisiae tim10-1 ts strain growth, BacTiter-Glo, 24 h. AID 463213. shares compounds with tim10-1 inh. inhibition, % at 20 µM;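 active = inhibition of yeast growth at or above a set limit in either of two repeat tests at 20 µM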;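 also: tim10-1 mutant grown at permissive 25 °C to find synthetic lethal compounds; 0% = DMSO yeast wells and 100% = medium wells without yeast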
Active calls of the source: *; . = not tested or not shown.

SMILES	NLRP3 yeast inh	tim10-1 inh	NALP1 inh	TIM10 inh	tim23-1 inh	PfHsp90 yeast 2	tim10-1 confirm
CCCc1cc(=O)[nH]c(SCC(=O)Nc2sc3c(c2C#N)CCC(C)C3)n1 (stereo not given)	-2.3	46.6*	-2.3	13.6	21.1	.	-8.0
Cc1ccccc1N/N=C/c1c(C)nc2ccccn12	25.2	44.9*	23.9	17.1	30.9	-8.5	23.7
Cc1ccc(-n2c(SCC(=O)OC(C)C)nnc2-c2ccccn2)cc1	7.8	41.8*	3.5	29.8	35.8	1.5	34.9*
Cc1oc(-c2ccc(Cl)cc2)cc1C(=O)/C(C#N)=C/Nc1ccccc1	8.1	23.1	3.0	18.2	30.7	1.1	.
COCCNC(=O)/C(C#N)=C/C(C)=C/c1ccccc1	2.4	53.2*	39.1	16.9	42.4	4.8	42.2*
O=C1NC(=O)C(Cc2ccc(Cl)cc2)(c2ccccc2)N1 (stereo not given)	.	.	.	.	.	9.3	.
COc1cc(/C=C/C(=O)N2C(=O)c3cccc(N)c3C2=O)cc(OC)c1OC	-4.0	43.2*	-2.6	37.3	22.1	-6.3	28.9
CCCCC(=O)Nc1ccc2c(c1)nc(CCN1CCN(C)CC1)n2C	10.9	-11.4	-21.4	-18.5	-17.2	4.1	.
COc1ccc(-c2cn3cccnc3n2)cc1NC(=O)C(C)Oc1ccccc1 (stereo not given)	13.6	45.9*	7.4	1.1	48.8	-75.4	6.8
c1ccc(OCc2nnc3sc(-c4cccs4)nn23)cc1	-14.8	46.8*	-3.3	20.5	7.7	.	15.8
C=CCSC1=N/C(=C\c2cc(OCC)c(OC(C)=O)c([N+](=O)[O-])c2)C(=O)S1	-57.5	42.3*	-21.5	12.0	27.4	-9.0	25.2
O=C(COC(=O)CCc1ccccc1)NC12CC3CC(CC(C3)C1)C2	-11.1	42.8*	-17.1	14.3	31.8	.	28.1
COc1ccccc1C(=O)Nc1ccccc1N1CCN(C(=O)c2ccc(Cl)cc2)CC1	13.9	47.3*	2.4	29.1	43.9	-28.6	16.8
CC(C)c1ccc2[nH]c(O)c(N=NC(=S)NCCc3ccccc3)c2c1	13.3	25.4	23.4	16.8	0.9	-5.7	.
COc1ccc(C(=O)N2CCC3(CC2)NCCc2[nH]cnc23)cc1OC	3.5	-3.8	21.7	9.8	5.3	-0.3	.
Cn1cccc1Cc1nnc(SCC(=O)N2CCc3ccccc32)n1-c1ccc(F)cc1	3.7	9.1	15.2	1.9	12.4	-4.2	.
Cc1cc(O)c(C(=O)/C=C/c2ccccc2Br)c(=O)o1	18.1	45.6*	4.2	23.1	34.9	11.1	11.4
O=S(=O)(O)c1ccc(N=Nc2ccccc2)cc1	5.3	5.2	4.9	-5.6	11.0	5.8	.
Cn1c(O)c(C=Nc2ccc(Br)cc2)sc1=O	20.5	8.7	10.2	2.3	-9.6	-4.4	.
CN1N=C(c2ccc(Cl)cc2)CC(c2ccc(Cl)cc2)C1=O (stereo not given)	25.0	42.4*	12.5	12.2	39.8	-0.2	29.1
Cc1nn(-c2ccc(F)cc2)c(Cl)c1/C=C1\C(=O)Nc2ccccc21	-0.2	54.1*	30.2	35.2	20.1	-12.2	40.6*
CCc1cc2c(=O)nc3n(c2s1)Cc1ccccc1/C3=C(/O)c1cccc([N+](=O)[O-])c1	41.6	29.6	-9.2	27.9	41.7	3.2	.
COc1ccc(C(=O)NCC2OCCc3ccccc32)c(O)c1 (stereo not given)	32.5	45.1*	13.5	33.4	34.8	15.0	22.6
CC(C)c1ccc(NC(=O)c2cc(S(=O)(=O)NCC3COc4ccccc4O3)ccc2F)cc1 (stereo not given)	2.6	42.5*	34.6	37.6	33.6	-16.8	43.0*
CSc1nsc(/C=C/Nc2ccc(C(=O)O)cc2)c1C#N	2.5	38.2	-11.3	28.4	39.1	15.5	.
O=C1CCCN1C(=O)CSc1ncnc2sccc12	19.1	-17.9	.	-5.9	1.8	18.5	.
O=C(COC(=O)CCc1c[nH]c2ccccc12)Nc1ccccc1C(F)(F)F	9.0	19.9	.	20.8	30.2	.	.

Screening results deposited in PubChem BioAssay by several laboratories.
